# Active and inactive are the calls of the source.
# Tests used:
# [1] = system: Human papillomavirus type 1a protein E7 (residues 44-93); assay: small molecules binding HPV E7 44-93 – biochemical, small-molecule microarray, residues 44-93, 635 nm fluorescence, primary screen (AID 1108); settings: fluorescence 635 nm, higher = more signal;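 note: E7 fragment applied at 1 µg/mL in TBST for 1 h at 4 C; score combines spot fluorescence with its signal to noise ratio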
# [2] = hepatitis C replication reporter changes, two-sided – Huh7 cells, luciferase reporter, HCV replication inhibitor project, primary screen (AID 1109); settings: Huh7 HCV replicon luciferase reporter, 48 h; higher = more signal;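 note: huh7 hepatoma cells harbouring a luciferase neomycin HCV replicon reporter; luciferase luminescence as measure of HCV replicon replication; test concentration not given here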
# [3] = target: Left-right determination factor 2 (Homo sapiens) (UniProt O00292); assay: small molecules binding LEFTY2 protein – biochemical, small-molecule microarray, 635 nm fluorescence scan, primary screen (AID 1110); settings: higher = more signal
# [4] = target: Calmodulin-1 (Homo sapiens) (UniProt P0DP23); assay: small molecules binding calmodulin-1 with EGTA – biochemical, small-molecule microarray, Cy5-labelled CALM1, profiling panel (AID 1111); settings: Cy5-CALM1 binding fluorescence, higher = more signal;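 note: labelled calmodulin applied in Tris saline Tween buffer holding calcium plus EGTA and DTT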
# [5] = target: Calmodulin-1 (Homo sapiens) (UniProt P0DP23); assay: small molecules binding Ca-loaded calmodulin-1 – biochemical, small-molecule microarray, Cy5-labelled CALM1, plus calcium, artefact control for SMM control-protein annotation, profiling panel (AID 1112); settings: Cy5-CALM1 binding fluorescence, higher = more signal;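 note: score merges spot fluorescence with signal to noise from triplicate slides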
# [6] = probe aWnt5a binding to arrayed compounds – biochemical, biotinylated probe, 635/667 nm fluorescence, primary screen (AID 1113); settings: small-molecule microarray, higher = more signal;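 note: score merges 667 nm fluorescence intensity with signal-to-noise per printed feature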
# [7] = probe aShh binding to arrayed compounds – biochemical, biotinylated probe, 635/667 nm fluorescence, primary screen (AID 1114); settings: small-molecule microarray, higher = more signal;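 note: probe is biotin-labelled aShh protein from a stem cell growth factor screen; measures binding of labelled protein to compounds printed on the slide; score merges feature fluorescence at 667 nm with signal-to-noise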
# [8] = probe aNog binding to arrayed compounds – biochemical, biotinylated probe, 635/667 nm fluorescence, primary screen (AID 1115); settings: small-molecule microarray, higher = more signal;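 note: probe is biotinylated aNog protein used at 0.15 µg/mL for 1 h at 4 C; z-score combines 667 nm fluorescence of each spot with its signal to noise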
# [9] = target: Torsin-1A-interacting protein 1 (Homo sapiens) (UniProt Q5JTV8); assay: compound microarray binding of lysate hLAP1 – cell lysate, small-molecule microarray, COS7 lysate, 635/667 nm fluorescence, primary screen (AID 1116); settings: 635 nm fluorescence, higher = more signal
# [10] = target: Alpha-bungarotoxin (Bungarus multicinctus) (UniProt P60615); assay: compounds binding labelled alpha-BTX control protein – biochemical, small-molecule microarray, Alexa647 label, 635/667 nm fluorescence, artefact control for SMM control protein annotation, profiling panel (AID 1117); settings: alpha-BTX-A647 binding fluorescence, higher = more signal
# Albumin (Bos taurus) = Albumin (Bos taurus) (UniProt P02769); assay: compounds binding labelled BSA control protein – biochemical, small-molecule microarray, Alexa647 label, 635/667 nm fluorescence, artefact control for SMM control protein annotation, profiling panel (AID 1118); settings: BSA-A647 binding, fluorescence 635 nm, higher = more signal;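 note: score merges 667 nm emission intensity and signal-to-noise per printed compound spot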
# [11] = probe aXIP binding to arrayed compounds – biochemical, NeuroSMM set, 635/667 nm fluorescence, primary screen (AID 1119); settings: small-molecule microarray, higher = more signal, called active from +8 up or from −8 down;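 note: probe is the protein aXip251-270 applied at 1 µg/mL to compound-printed slides; binding of probe to printed compounds measured as 667 nm fluorescence plus signal to noise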
# [12] = probe aNOTCH3 binding on compound microarray – biochemical, small-molecule microarray, 635/667 nm fluorescence, primary screen (AID 1120); settings: higher = more signal;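 note: probe is a biotin-tagged antibody raised against NOTCH3 rather than NOTCH3 protein; score merges spot fluorescence near 667 nm with spot signal to noise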
# [13] = probe aNOTCH2 binding on compound microarray – biochemical, small-molecule microarray, 635/667 nm fluorescence, primary screen (AID 1121); settings: higher = more signal;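 note: score merges feature fluorescence read at 667 nm with its signal to noise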
# [14] = target: Carbonic anhydrase 2 (Homo sapiens) (UniProt P00918); assay: compounds binding carbonic anhydrase 2 – biochemical, small-molecule microarray, Alexa647-labelled CAII, profiling panel (AID 1122); settings: CAII-A647 binding fluorescence, higher = more signal
# [15] = COS7 lysate on small-molecule microarray, probe aHis, 635 nm (AID 1123); settings: COS7 cell lysate, fluorescence, higher = more signal;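 note: z-score combines 667nm fluorescence intensity with signal-to-noise per printed compound spot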
# [16] = probe aLAP1 signal on lysate-treated microarray – cell lysate, small-molecule microarray, COS7 lysate, primary screen (AID 1124); settings: probe aLAP1, fluorescence, higher = more signal;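 note: lysate comes from COS7 cells expressing LAP1 and is applied at 0.3 µg/mL; score merges spot fluorescence near 667 nm with signal-to-noise over triplicate slides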
# Sam68 (KHDRBS1) = assay: compounds binding KHDRBS1 protein – biochemical, small-molecule microarray, 635 nm fluorescence, primary screen (AID 1125); settings: higher = more signal;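 note: score merges 667 nm channel intensity with signal to noise over triplicate slides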
# [17] = system: Chordin-like protein 2 (CHRDL2); assay: compounds binding chordin-like 2 – biochemical, small-molecule microarray, 635 nm fluorescence, primary screen (AID 1126); settings: fluorescence 635 nm, higher = more signal;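 note: printed compound slides probed with Chrdl2 protein at 4 µg/mL for 1 h at 4 C; score merges 667 nm emission intensity with signal to noise over three replicate slides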
# [18] = target: Concanavalin-A (Canavalia ensiformis) (UniProt P02866); assay: compounds binding concanavalin A lectin – biochemical, small-molecule microarray, Alexa647 label, 635 nm, artefact control for SMM control protein annotation, primary screen (AID 1127); settings: ConA-A647 binding fluorescence, higher = more signal;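 note: z combines 667 nm emission intensity with signal-to-noise across three replicate slides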
# Chain of Concanavalin-A (Canavalia ensiformis) (P02866 whole entry, looked up): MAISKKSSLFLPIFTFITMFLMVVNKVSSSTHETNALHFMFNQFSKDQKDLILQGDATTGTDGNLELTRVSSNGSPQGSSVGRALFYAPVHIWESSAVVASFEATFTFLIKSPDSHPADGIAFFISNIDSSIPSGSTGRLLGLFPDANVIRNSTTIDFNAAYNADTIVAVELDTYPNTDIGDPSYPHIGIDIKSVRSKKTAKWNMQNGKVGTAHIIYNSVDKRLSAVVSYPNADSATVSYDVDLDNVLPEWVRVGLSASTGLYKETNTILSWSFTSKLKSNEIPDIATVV
# Chain of Albumin (Bos taurus) (P02769 whole entry, looked up): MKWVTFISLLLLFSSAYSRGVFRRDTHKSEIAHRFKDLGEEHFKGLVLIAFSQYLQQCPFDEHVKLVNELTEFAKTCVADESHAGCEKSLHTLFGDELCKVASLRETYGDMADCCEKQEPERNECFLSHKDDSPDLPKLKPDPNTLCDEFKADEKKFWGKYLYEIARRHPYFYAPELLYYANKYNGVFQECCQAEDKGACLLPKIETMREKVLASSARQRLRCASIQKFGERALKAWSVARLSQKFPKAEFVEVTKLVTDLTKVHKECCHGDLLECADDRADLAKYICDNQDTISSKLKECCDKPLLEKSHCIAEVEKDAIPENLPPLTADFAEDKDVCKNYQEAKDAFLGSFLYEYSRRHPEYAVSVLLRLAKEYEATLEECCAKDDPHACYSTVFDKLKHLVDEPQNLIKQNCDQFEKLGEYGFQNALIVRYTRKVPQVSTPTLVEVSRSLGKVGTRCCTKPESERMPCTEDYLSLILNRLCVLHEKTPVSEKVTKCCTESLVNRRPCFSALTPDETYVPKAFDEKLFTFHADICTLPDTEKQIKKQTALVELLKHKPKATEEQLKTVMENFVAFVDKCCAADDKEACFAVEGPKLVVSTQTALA
# Chain of Alpha-bungarotoxin (Bungarus multicinctus) (P60615 whole entry, looked up): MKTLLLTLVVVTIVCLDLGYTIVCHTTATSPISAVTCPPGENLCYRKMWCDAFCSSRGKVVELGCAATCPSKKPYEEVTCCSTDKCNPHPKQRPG
# Chain of Left-right determination factor 2 (Homo sapiens) (O00292 whole entry, looked up): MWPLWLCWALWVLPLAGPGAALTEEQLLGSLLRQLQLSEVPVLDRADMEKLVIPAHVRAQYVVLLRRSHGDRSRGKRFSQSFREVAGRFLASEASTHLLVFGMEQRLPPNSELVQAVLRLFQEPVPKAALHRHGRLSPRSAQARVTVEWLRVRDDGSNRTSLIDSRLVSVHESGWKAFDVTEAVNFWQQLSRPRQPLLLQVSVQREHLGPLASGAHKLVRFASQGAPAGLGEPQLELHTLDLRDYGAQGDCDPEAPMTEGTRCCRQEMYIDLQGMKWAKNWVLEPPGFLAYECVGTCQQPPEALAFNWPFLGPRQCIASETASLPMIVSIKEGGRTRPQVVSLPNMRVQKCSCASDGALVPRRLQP
# Chain of Torsin-1A-interacting protein 1 (Homo sapiens) (Q5JTV8 whole entry, looked up): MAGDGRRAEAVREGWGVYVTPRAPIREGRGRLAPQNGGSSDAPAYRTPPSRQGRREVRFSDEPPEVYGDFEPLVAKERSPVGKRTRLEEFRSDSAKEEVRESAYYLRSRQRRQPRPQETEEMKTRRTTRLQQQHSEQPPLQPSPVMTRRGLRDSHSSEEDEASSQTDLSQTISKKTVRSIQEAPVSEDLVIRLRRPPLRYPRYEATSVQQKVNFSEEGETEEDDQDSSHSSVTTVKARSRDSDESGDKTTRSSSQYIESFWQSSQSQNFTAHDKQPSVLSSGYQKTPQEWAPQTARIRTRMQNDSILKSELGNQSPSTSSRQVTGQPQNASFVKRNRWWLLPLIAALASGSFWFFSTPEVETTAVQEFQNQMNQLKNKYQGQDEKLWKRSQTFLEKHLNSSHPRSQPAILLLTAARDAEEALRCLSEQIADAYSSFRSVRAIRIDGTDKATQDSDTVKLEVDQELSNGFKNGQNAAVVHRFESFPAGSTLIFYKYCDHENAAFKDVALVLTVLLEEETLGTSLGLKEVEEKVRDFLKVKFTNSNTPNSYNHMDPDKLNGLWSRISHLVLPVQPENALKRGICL
SMILES,composite z-score [1],z-score [2],composite z-score [3],composite z-score [4],composite z-score [5],composite z-score [6],composite z-score [7],composite z-score [8],composite z-score [9],composite z-score [10],composite z-score (Albumin (Bos taurus)),composite Z-score [11],composite z-score [12],composite z-score [13],composite z-score [14],composite z-score [15],composite z-score [16],composite z-score (Sam68 (KHDRBS1)),composite z-score [17],composite z-score [18]
COC(=O)[C@@]1(Cc2ccc(OC)cc2)[C@H]2c3cc(C(=O)N4CCCC4)n(CCc4c[nH]c5ccc(OC)cc45)c3C[C@H]2CN1C(=O)c1ccccc1,0.113,-1.93,0.221,2.28,1.46,0.155,0.504,1.54,2.19,1.38,0.93,-0.453 (inactive),0.319,0.387,0.711,2.81,0.8,1.11,-1.04,0.852
COc1ccc([Si](C)(C)[C@@H]2[C@@H](CCO)O[C@]3(C(=O)N(Cc4ccccc4)c4ccc(N5CCOC5=O)cc43)[C@H]2C)cc1,1.35,-4.17,0.217,0.623,0.521,0.394,-0.0793,0.0139,0.855,1.09,0.279,0.774 (inactive),-0.0647,-0.102,0.324,0.747,0.294,1.32,0.127,0.816
O=C(NCCN1CCOCC1)[C@@H]1c2ccccc2C(=O)N(C2Cc3ccccc3C2)[C@H]1c1ccc(CO)cc1,1.4,-1.42,-1.57,-0.472,-0.301,-0.23,-0.13,-0.447,0.554,0.776,0.268,-0.27 (inactive),-0.223,0.0129,0.498,0.866,1.77,1.01,-0.419,0.466
CCCNC(=O)[C@@]1(C)c2ccccc2C(=O)N(c2ccc(C)cn2)[C@H]1c1ccc(CO)cc1,-0.846,0.155,0.384,-0.474,-0.524,-0.124,-0.291,0.0373,0.311,-0.163,-0.0296,0.164 (inactive),-0.246,-0.108,0.699,-0.604,-0.105,-0.264,0.0286,-0.283
C=CC[C@]1(C(=O)N2CCCCC2)N=C(c2ccc(OCCCO)cc2)O[C@H]1c1ccccc1CN=[N+]=[N-],1.42,-2.64,0.264,1.7,0.204,0.0246,-0.138,-0.769,0.447,0.875,0.472,0.256 (inactive),0.405,-0.147,0.69,2.31,0.817,1.3,-0.406,1.1
CCOC(=O)[C@@H]1CCCCN1C(=O)C(=O)OC,0.5,-0.583,0.449,-0.499,-0.305,-0.0684,-0.0904,-0.158,-0.274,0.154,0.145,-0.587 (inactive),-0.0431,-0.274,-0.177,0.226,0.193,0.322,-0.0507,0.131
C=C(COC)C(=O)CC[C@@H](OC(C)=O)c1cccc(OCCO)c1,-0.297,-2.41,-0.278,-0.582,-0.909,-0.0403,-0.214,-0.0827,0.578,-0.485,-0.693,-0.0662 (inactive),-0.0647,-0.125,0.59,-0.591,-0.621,-0.873,-0.109,-0.797
O=C1[C@H]2C=C(I)[C@H](C[C@@H]2OCCOCCO)[C@@]12CO2,0.496,-2.21,0.547,-0.315,-0.876,-0.26,-0.243,0.101,0.269,-0.0432,-0.35,-0.175 (inactive),-0.0299,-0.173,-0.0167,-0.477,0.072,0.807,0.466,0.2
COc1ccc([Si](C)(C)[C@H]2[C@H](CC(=O)N3Cc4ccccc4C[C@H]3CO)O[C@@]3(C(=O)N(Cc4ccc(N5CCOC5=O)cc4)c4ccccc43)[C@@H]2C)cc1,0.559,-4.15,0.843,-0.766,-0.665,-0.0944,-0.0769,-0.267,0.612,1.22,-0.153,0.949 (inactive),-0.0106,-0.0249,0.444,0.591,0.246,1.33,1.32,1.05
CC[C@@H]1C=C(C(=O)O)[C@H](c2ccc(C#N)cc2)N1S(=O)(=O)c1ccc(C)cc1,0.458,-0.651,0.635,1.45,-0.0241,0.0136,-0.0324,0.598,2.47,0.62,0.173,0.474 (inactive),-0.0077,-0.046,0.838,3.03,1.44,1.09,-1.52,0.91
CC(C)[Si](C#C[Si](C(C)C)(C(C)C)C(C)C)(O[C@H](c1ccccc1)c1cn(Cc2ccccc2)nn1)C(C)C,1.06,-0.0298,0.637,0.192,-0.774,-0.0794,-0.0769,0.256,0.352,0.717,-0.0062,-0.058 (inactive),0.143,-0.146,0.237,-0.366,-0.0307,1.02,0.511,0.135
COCC(=C=CC[C@H](O)c1ccc(OCCO)cc1)CCO,0.364,-0.794,0.774,-0.31,-0.618,-0.0239,-0.138,-0.0898,1.6,-0.829,-0.173,-0.321 (inactive),-0.0298,0.0312,0.736,0.368,0.342,0.763,0.262,-0.155

# — PubChem BioAssay
